# Experimental data: PubChem BioAssay AID1024 (Sanford-Burnham Center for Chemical Genomics, 2008)
# Hit rate of the full screen: of about 96,000 compounds, about 1,400 (1.5%) were called active. What follows is part of a selection rich in actives, with near analogues and random picks from the rest. A number with no mark means an inactive call.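 Rule for the calls: active = activation factor of 2 or more for CYP2C9 at a 5 µM dose; inactive = the rest.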
# Target: Cytochrome P450 2C9 (Homo sapiens) (UniProt P11712)
# Assay: human CYP2C9 activators, primary screen, biochemical, luminescence (AID 1024);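 note: 0 = sulfaphenazole-blocked wells and 1 = vehicle-only wells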
# Conditions: recombinant CYP2C9, luciferin-H conversion, at 5 µM, stronger effect = higher value, factor 1 = untreated enzyme, 0 = blocked
# Sequence of Cytochrome P450 2C9 (Homo sapiens) (P11712 whole entry, looked up): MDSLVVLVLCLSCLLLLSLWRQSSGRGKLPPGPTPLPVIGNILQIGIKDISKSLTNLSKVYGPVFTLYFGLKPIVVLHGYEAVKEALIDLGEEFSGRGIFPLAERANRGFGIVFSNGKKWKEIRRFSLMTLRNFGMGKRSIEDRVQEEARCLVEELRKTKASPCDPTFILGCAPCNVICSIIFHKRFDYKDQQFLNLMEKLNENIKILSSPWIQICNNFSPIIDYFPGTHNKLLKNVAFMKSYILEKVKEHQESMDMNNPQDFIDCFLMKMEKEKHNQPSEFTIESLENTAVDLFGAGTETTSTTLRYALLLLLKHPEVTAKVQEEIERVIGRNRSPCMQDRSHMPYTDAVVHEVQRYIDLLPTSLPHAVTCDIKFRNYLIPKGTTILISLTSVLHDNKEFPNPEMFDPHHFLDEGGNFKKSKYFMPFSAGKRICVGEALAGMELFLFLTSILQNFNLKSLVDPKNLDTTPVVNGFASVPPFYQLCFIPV
row,SMILES,activation factor
1,COc1cc(-c2nc(-c3ccncc3)no2)cc(OC)c1OC,0.2
2,COc1ccc2oc(=O)c(C(=O)O)cc2c1,1.1
3,O=C(Nc1ccc2sc3ccccc3c(=O)c2c1)c1ccccc1Cl,1.1
4,CNS(=O)(=O)c1cnccc1N1CCN(c2cccc(C)c2)CC1,0.4
5,COc1ccccc1NC(=O)c1ccc(C)s1,3.5 (active)
6,CC(=O)Cc1nsc(NC(=O)c2csc3c2CCCC3)n1,0.7
7,CC(C)C(=O)Nc1cccc(C(=O)Nc2ccc3c(c2)OCO3)c1,0.4
8,O=C(Nc1ccc(S(=O)(=O)N2CCc3ccccc3C2)cc1)c1ccccc1,1
9,COc1ccc(NCc2nnc(SCc3ccccc3)n2-c2ccc(OC)cc2)cc1,0.4
10,Cc1cc(C)nc(NC(=O)C(C)N2C(=O)c3ccccc3C2=O)n1 (stereo not drawn),1.2
11,Cc1c(Nc2nc3ccccc3nc2NS(=O)(=O)c2cccs2)c(=O)n(-c2ccccc2)n1C,0.5
12,O=C(CN1CCOCC1)Nc1cc(Cl)ccc1Cl,2.4 (active)
13,C=CCOC(=O)C1=C(C)NC(C)=C(C(=O)OCC=C)C1c1cccs1,0
14,Cc1ccc(S(=O)(=O)N(C)CC(=O)N2CCc3ccccc32)cc1,2.3 (active)
15,Cc1ccc(N2CCN(C3=NC(=O)/C(=C\c4cccs4)S3)CC2)cc1,2.3 (active)
16,Cc1ccc2nc(/C(C#N)=C\c3ccc(OC(=O)c4cccs4)cc3)[nH]c2c1,0.2
17,CN=C1S/C(=C\c2ccc(Sc3ccc(Cl)cc3)o2)C(=O)N1C,0.7
18,Cc1cc(C(=O)CSc2nc(N)cc(=O)[nH]2)c(C)n1CCc1ccc(Cl)cc1,0.9
19,Cc1cc([N+](=O)[O-])ccc1NCc1cccc([N+](=O)[O-])c1,1
20,CCN(CC)C(=O)CSc1nnc(-c2cccc(OC)c2)o1,1.6
21,CC(NC(=O)c1cc(-c2ccccc2)on1)c1ccccc1 (stereo not drawn),1.2
22,COc1ccccc1-c1nnc(SCC(=O)N2CC(C)CC(C)C2)o1 (stereo not drawn),3.9 (active)
23,O=C(NC1CCCCC1)C1c2ccccc2C(=O)N1Cc1ccco1 (stereo not drawn),0.9
24,CSc1ccccc1NC(=O)c1cc(C2CC2)on1,2.4 (active)
25,O=C(CCS(=O)(=O)c1cccc2nsnc12)N1CCN(c2ccccc2F)CC1,2.4 (active)
26,CN1C2CCC1/C(=C\c1ccccc1Cl)C(=O)/C2=C\c1ccccc1Cl,1.8

row,SMILES,activation factor
1,CC1CC(C)CN(S(=O)(=O)c2cccc(C(=O)N3C(=O)c4cccc(N)c4C3=O)c2)C1 (stereo not drawn),0.9
2,COc1cccc(/C=N\Nc2nncc(-c3ccccc3)n2)c1,0.9
3,O=C(CN1CCN(S(=O)(=O)c2ccc(Cl)s2)CC1)NCc1ccc(Cl)cc1,0.4
4,COc1ccc(NC(=O)Nc2ccc3nsnc3c2)cc1,0.8
5,C=CCn1c(COc2cccc3cccnc23)nnc1SCC(=O)OC,4.1 (active)
6,O=C1Nc2c(Br)cc(Br)cc2C1(O)N1CCOCC1 (stereo not drawn),3 (active)
7,CCc1cc(C(c2ccccc2OC)N2CCOCC2)c(NC(=O)c2ccccc2)s1 (stereo not drawn),0.1
8,Cc1ccsc1/C=C1\SC(N2CCOCC2)=NC1=O,1.2
9,CCOC(=O)n1c(SCC(=O)N(CC)CC)nc2ccccc21,0.7
10,COc1ccc(Cl)cc1C(=O)NCC#N,1.8
11,CCOc1ccccc1NC(=O)CCc1ccc(C)o1,2.8 (active)
12,C=CCc1cccc2cc(C(=O)N3CCN(C(=O)OCC)CC3)c(=O)oc12,2.1 (active)
13,O=C(CCCCn1c(=O)[nH]c2ccccc2c1=O)NCc1ccc2c(c1)OCO2,0.3
14,CCn1cc(C(=O)N/N=C(/C)c2ccc(F)cc2)c(=O)c2cc(F)c(N3CCCC3)cc21,0.9
15,CCOC(=O)N1CCN(C(=O)c2cc3c(ccc4ccccc43)oc2=O)CC1,0.5
16,CCCc1cc(=O)[nH]c(SCC(=O)c2cc(C)n(CCC)c2C)n1,0.9
17,COc1ccccc1C(=O)Oc1ccc(N2C(=O)CCC2=O)cc1,2.1 (active)
18,COc1ccc(S(=O)(=O)N2CCCC(C(=O)N3CCN(C)CC3)C2)cc1C (stereo not drawn),1.2
19,Cc1ccc(NC(=O)C2CC(c3ccc(F)cc3)=NO2)cc1 (stereo not drawn),0.8
20,Cc1csc(=NC(=O)c2ccccc2)n1CCO,0.7
21,O=S(=O)(NCCOc1cccc2cccnc12)c1ccc(F)cc1,3.3 (active)
22,CCN(c1ccccc1)S(=O)(=O)c1ccc(NC(=O)C(C)(C)C)cc1,0.7
23,Cc1ccc(CNC(=O)C2CC(c3ccccc3[N+](=O)[O-])=NO2)o1 (stereo not drawn),1.2
24,COc1ccc(Cl)cc1S(=O)(=O)N1CCN(CC(=O)C(C)(C)C)CC1,2.4 (active)
25,COc1ccc(N(CC(=O)N/N=C/c2cccc3c2OCCO3)S(=O)(=O)c2ccc(NC(C)=O)cc2)cc1,0.2
26,COc1ccccc1C(=O)C(O)c1ccccc1OC (stereo not drawn),1

row,SMILES,activation factor
1,COc1ccc(Cl)cc1C(=O)NCc1cn(C)nc1C,1
2,Cc1nc(Cl)c2oc3ccccc3c2n1,0.9
3,COc1ccccc1CNC(=O)C1CCCN(S(=O)(=O)c2cccc3cccnc23)C1 (stereo not drawn),2.9 (active)
4,Nc1ccc(Oc2ccc(Cl)cc2)cc1,0.8
5,O=C1c2cccnc2C(=O)N1Cc1cccs1,0.9
6,COC(=O)c1ccc(NC(=O)c2ccco2)cc1,0.8
7,Cc1cc(OCCOc2cccc3cccnc23)c(C)cc1Cl,2.7 (active)
8,CCCC(=O)Nc1nc2ccc(NC(=O)c3cccnc3)cc2s1,0.7
9,COc1ccc(S(=O)(=O)NC(CC(=O)NCc2ccccc2OC)c2ccco2)cc1 (stereo not drawn),1.4
10,CCOC(=O)Nc1ccc(S(=O)(=O)N(C)C(C)C)cc1,0.7
11,COc1ccc(NC(=O)c2cccc(NC(=O)c3ccco3)c2)c(OC)c1,1.5
12,Cc1cc(SCC(=O)c2ccccc2)nc(SCC(=O)c2ccccc2)n1,0.3
13,CCN1CCN(C(=O)/C=C\C(=O)O)CC1,1
14,CCC(=O)Nc1ccc(S(=O)(=O)NCC2CCCO2)cc1 (stereo not drawn),1
15,Cc1ccc2c(c1)-c1c(ssc1=S)C(C)(C)N2C(=O)CN1C(=O)c2ccccc2C1=O,0.2
16,CCOC(=O)c1c(NC(=O)c2ccc(N3CCOCC3)c([N+](=O)[O-])c2)sc(C)c1C,0.9
17,O=C(NCc1cccs1)C1CCN(S(=O)(=O)c2ccc3c(c2)OCCO3)CC1,2.7 (active)
18,O=C(CN1CCOCC1)Nc1ccc(NC(=O)CN2CCOCC2)c(Cl)c1,1
19,CCOc1cc(N2CCOCC2)c(OCC)cc1NC(=O)COc1cccc2cccnc12,1
20,COc1ccc(/C=C(\NC(=O)c2ccc(OC)c(OC)c2)C(=O)NCCc2c[nH]c3ccccc23)cc1,0.6
21,CCCCOCCCNC(=O)c1ccccc1OCC,2.9 (active)
22,CCOc1ccccc1NC(=O)CCN1CCN(S(=O)(=O)c2ccc(OC)cc2)CC1,0.6
23,CCOC(=O)C1CN(S(=O)(=O)c2ccc(F)cc2)C1,0.9
24,O=C(Cc1ccc(F)cc1)NC1CCCC1,1.4
25,COc1ccc(OC)c(NC(=O)c2cnn(-c3ccccc3Cl)c2NC(=O)c2ccco2)c1,0.8
26,COc1cc(C(=S)N2CCOCC2)cc(OC)c1OC(=O)c1cc([N+](=O)[O-])c(C)c([N+](=O)[O-])c1,0.9

row,SMILES,activation factor
1,Cc1ccc(-c2nn(-c3ccccc3)cc2/C=N/NC(=O)c2ccc3c(c2)OCO3)cc1,0.2
2,CCOc1ccc(NC(=O)C2CC(=O)N=C(N)S2)cc1 (stereo not drawn),1
3,COCc1cc(C)nc2sc3c(=O)n(-c4cccc5ccccc45)nnc3c12,0.7
4,CN1OC(COC(=O)c2ccc(Cl)cc2)CC1c1ccccc1 (stereo not drawn),0.6
5,Cc1nn(Cc2ccc(Cl)c(Cl)c2)c(C)c1NC(=O)c1cc(C2CC2)on1,0
6,CCN(CC)Cc1csc2ccc(Br)cc12,1.1
7,Cc1cc2cc3c(cc2nc1SCC(=O)Nc1c(C)cccc1C)CCC3,0.4
8,Cc1ccc(CNC(=O)c2ccccc2CCc2ccccc2)cc1,0.7
9,O=[N+]([O-])c1ccc(NCCCN2CCOCC2)c(Cl)c1,0.9
10,O=C(COc1ccc(Br)cc1F)NC1CCN(Cc2ccccc2)CC1,0.7
11,O=S(=O)(NCc1ccccn1)c1ccc(F)cc1,1
12,COC(=O)c1sccc1NC(=O)c1csc2c1CCCC2,0.9
13,O=C(NNC(=O)c1cccnc1)Nc1ccccc1,1.1
14,O=C(Nc1cccc2ccccc12)N1CCN(Cc2ccc3c(c2)OCO3)CC1,0.6
15,Cc1ccc(C(=O)N/C(=C/c2ccco2)C(=O)NCCc2c[nH]c3ccccc23)cc1C,0.5
16,CCN(c1ccccc1)S(=O)(=O)c1cccc(C(=O)O)c1,0.7
17,COC(=O)Cc1cc(=O)oc2c(C)c(O)ccc12,1.2
18,COc1ccc(NC(=O)C2CCCN(S(=O)(=O)c3cccc4cccnc34)C2)cc1OC (stereo not drawn),1.2
19,Cc1nc(C)c(C(=O)Nc2cccc(C)c2C)o1,1
20,COc1ccc(NC(=O)CN2CCN(S(=O)(=O)c3ccc(F)cc3)CC2)cc1Cl,0.8
21,CC(=O)N/C(=C/c1ccc(Cl)cc1)C(=O)NCCc1c[nH]c2ccccc12,2.7 (active)
22,COc1ccccc1C(=O)Nc1ccc(NC(=O)c2ccco2)c(C)c1,2.8 (active)
23,COc1ccc(C(=O)N2CCc3cc(OC)c(OC)cc3C2c2cccc([N+](=O)[O-])c2)cc1 (stereo not drawn),0.4
24,Cc1cccc(NC(=O)C2CCCN2S(=O)(=O)c2ccc(F)cc2)c1C (stereo not drawn),2.5 (active)
25,COc1cc(OC)c(C(=O)Nc2ccc(N(C)C)cc2)cc1OC,0.7
